# Screening data as filed in PubChem.
# IEC-6 tox = counter-screen for KLF5 inhibitors: cytotoxicity in IEC-6 cells; IEC-6 cytotoxicity, luminescence viability; inhibition, % at 5 µM; 290,000 compounds, 0.78% hits; AID 1825; in the data active means inhibition above about 22%;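 further: 0% = plate median of test compound wells and 100% = cytotoxic reference compound wells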
# KLF5 inh = suppresses KLF5 promoter-driven expression; DLD-1 KLF5 promoter-luciferase reporter, luminescence; inhibition, % at 5 µM; 290,000 compounds, 0.23% hits;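 active means inhibition above a per-plate limit of that plate's mean compound inhibition plus 3 SD, cut at about 60% in these data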;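 further: 0% = DMSO wells and 100% = LY294002 at 200 µM; higher means less KLF5 promoter-driven luciferase light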
# BaF3 tox = counter-screen for JAK2V617F inhibitors: parental Ba/F3 viability inhibitors. 220,000 compounds, 1.1% hits. CellTiter-Glo ATP luminescence. AID 1486. inhibition, % at 5.6 µM;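 active means inhibition above a per-campaign cutoff, the mean inhibition of all tested compounds plus 3 SD, cut at about 27% in these data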;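 further: 0% = DMSO wells and 100% = JAK Inhibitor I control wells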
# Ba/F3 V617F tox = loss of viability in JAK2V617F-driven Ba/F3 cells; Ba/F3 EpoR-JAK2V617F viability, ATP luminescence; inhibition, % at 5.6 µM; 220,000 compounds, 1.1% hits; AID 1446;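 active means inhibition above the campaign mean plus 3 SD over all tested compounds, cut at about 24% in these data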;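 further: cytokine-independent growth of Ba/F3 cells driven by EpoR plus mutant JAK2; 0% = DMSO-treated cells and 100% = JAK inhibitor I control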
# aSyn 5UTR inh = MLPCN primary screen, SNCA 5' untranslated region. alpha-synuclein 5'UTR reporter, inhibitor activity. inhibition, % (tested at 7.5 µM). 300,000 compounds, 0.82% hits; in the data active means inhibition above about 60%;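 further: H4 neuroglioblastoma cells stably carrying SNCA 5'UTR luciferase fusion; 0% = DMSO wells and 100% = positive control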
# APP transl inh = APP translation inhibition; SH-SY5Y APP 5'UTR-luciferase reporter, luminescence; inhibition, % at 2 µM; 190,000 compounds, 0.82% hits;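 active means inhibition above a set limit, derived from the sample mean plus 3 SD, cut at about 45% in these data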
# BaF3 parental 2 = counter-screen for JAK2V617F inhibitors: parental Ba/F3 viability inhibitors; 580 compounds, 31% hits; AID 1520; shares compounds with Ba/F3 V617F tox; inhibition, % at 5.6 µM; CellTiter-Glo luminescence; cells kept alive by added IL-3;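 active means cell growth inhibition above the hit limit set in the earlier mutant JAK2 cell screen, cut at about 27% in these data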;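 further: plate controls were DMSO-treated cells for no effect and JAK Inhibitor I control wells for full effect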
# JAK2V617F conf = confirmation: loss of viability in JAK2V617F-dependent Ba/F3 cells; shares compounds with Ba/F3 V617F tox; Ba/F3 EpoR-JAK2V617F viability, CellTiter-Glo luminescence; inhibition, % at 5.6 µM; 580 compounds, 66% hits;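 active means mean inhibition above the hit cutoff derived in the earlier primary screen, cut at about 25% in these data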;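 further: 0% = DMSO-treated cells and 100% = JAK inhibitor I control wells; higher means lower luminescence from reduced cell ATP and viability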
# Numbers without * were called inactive; ? = inconclusive; . = not tested or not shown. This is a sample that favours compounds with a hit; in the whole collection about 2.2% have one here.
SMILES,IEC-6 tox,KLF5 inh,BaF3 tox,Ba/F3 V617F tox,aSyn 5UTR inh,APP transl inh,others
COC(=O)C(Cc1ccccc1)NC(=O)CNC(=O)c1sc2ccccc2c1Cl (configuration not stated),-6,-34,.,.,-6,.,
CN(CCC(=O)Nc1ccc(Br)cc1)Cc1ccccc1,4,-32,4,-3,9,-10,
O=C(N=C1SC2CS(=O)(=O)CC2N1c1ccc(F)cc1)C1CC1 (configuration not stated),-5,-16,.,.,-20,.,
Cc1ccc(Cn2ccsc2=NC(=O)COC(=O)c2ccc(NC(=O)CC#N)cc2)cc1,.,.,.,.,2,.,
COc1ccc(C(=O)N/N=C/c2ccc(OC)c(COc3ccccc3)c2)cc1,0,-41,.,.,9,.,
CCCN(CCC)S(=O)(=O)c1ccc(C(=O)Nc2nnc(-c3cccc(OC)c3)o2)cc1,-1,-23,4,-3,70*,21,
Nc1nc(N)c2nc(-c3ccccc3)c(N)nc2n1,2,-15,11,30*,35,-8,BaF3 parental 2=19;JAK2V617F conf=73*
Cc1noc(NC(=O)c2ccc(Cl)c(Cl)c2)c1Cl,6,-36,4,29*,-35,-1,BaF3 parental 2=-2;JAK2V617F conf=47*
O=c1[nH]c2ccc(N/C(=N/S(=O)(=O)c3ccccc3)c3ccccc3)cc2[nH]1,-4,-25,3,29*,1,1,BaF3 parental 2=-2;JAK2V617F conf=1
COc1c(Cl)cc(C(=O)NN)cc1Cl,52*,15,21,42*,99*,92*,BaF3 parental 2=-6;JAK2V617F conf=-2
NC(=O)c1c(-c2ccc(Cl)cc2Cl)csc1NC(=O)Cc1ccccc1,4,-15,12,38*,6,-13,BaF3 parental 2=40*;JAK2V617F conf=65*
O=C(Nc1cnn(Cc2ccc(Cl)cc2)c1)c1ccc([N+](=O)[O-])cc1,-3,6,2,-1,22,13,
O=c1oc2ccccc2c2c1ncn2CCN1CCOCC1,6,-6,12,61*,-4,-9,BaF3 parental 2=1;JAK2V617F conf=11
CCc1ccc(NC(=O)Nc2ccsc2C(=O)OC)cc1,7,-63,.,.,-65,.,
Cc1ccccc1OCC(O)Cn1c(=N)n(Cc2ccccc2)c2ccccc21 (configuration not stated),6,-15,17,48*,113*,.,BaF3 parental 2=21;JAK2V617F conf=53*
Cc1ccc(NC(=O)N/C=C/c2ccco2)cc1,2,-12,4,-2,-10,4,
Oc1ccc(C=Nc2cccc3ncccc23)c(O)c1,18,-21,16,52*,-21,12,BaF3 parental 2=-2;JAK2V617F conf=-4
O=C(NCCS(=O)(=O)NCC1CCCO1)c1ccccc1 (configuration not stated),.,.,.,.,13,.,
COC1=C(Nc2ccc(OC)cc2)C(=O)c2ccccc2C1=O,-7,-26,5,-1,-161,-11,
O=C(NCc1ccccn1)C(=O)NCc1ccccn1,-1,-24,54*,-3,-16,9,
N#Cc1c(NC(=O)CSc2ncn[nH]2)sc2c1CCCC2,5,6,6,-1,84*,.,
O=C(O)COc1ccccc1/C=C1\SC(=S)N(c2cccnc2)C1=O,6,-16,-1,82*,8,.,BaF3 parental 2=-4;JAK2V617F conf=12
O=C(/C=C/c1ccco1)Nc1ccc2nc3n(c(=O)c2c1)CCCC3,5,-69,6,7,-176,-52,
CCOc1ccc(C(=O)C(CN2CCOCC2)c2ccccc2)cc1 (configuration not stated),3,-11,8,59*,-23,67*,BaF3 parental 2=19;JAK2V617F conf=98*
CCc1ccc(NC(=O)Cn2nc(C)n3cccc3c2=O)cc1,0,-33,.,.,-33,.,
SMILES,IEC-6 tox,KLF5 inh,BaF3 tox,Ba/F3 V617F tox,aSyn 5UTR inh,APP transl inh,others
CCOC(=O)N1CCN(C(=O)c2ccc(NC(=O)c3ccc(C)cc3)cc2)CC1,5,-46,14,24*,-20,10,BaF3 parental 2=3;JAK2V617F conf=32*
CC(NC(=S)Nc1c(Br)cccc1OC(F)F)C(C)(C)C (configuration not stated),0,-17,10,0,-3,2,
Fc1cccc(NC(=S)NNc2ccccc2)c1,6,-12,.,.,-140,.,
COc1ccc(-c2cc3nc(CCl)[nH]c(=O)c3s2)cc1,8,39,.,.,71*,.,
Cc1nc2c(-c3ccc(F)cc3)c(C)nn2c(C)c1CCC(=O)Nc1ccccc1,2,-13,1,-2,24,.,
COCCn1c(=S)[nH]c2cc(C(=O)N3CCN(c4ccc(F)cc4)CC3)ccc2c1=O,-3,-5,1,51*,-1,-2,BaF3 parental 2=3;JAK2V617F conf=5
COc1ccc(OCC(O)Cn2c(=N)n(CCN3CCCCC3)c3ccccc32)cc1 (configuration not stated),1,-24,14,34*,.,15,BaF3 parental 2=0;JAK2V617F conf=20
Clc1ccc2[nH]c(-c3ccccc3)cc2c1,7,-66,6,3,.,-119,
CC(=O)NC1=NN(C(C)=O)C(c2ccccn2)S1 (configuration not stated),-8,-2,10,2,-3,-2,
O=C(COC(=O)c1c(F)cccc1F)NCCNC(=O)COC(=O)c1c(F)cccc1F,-4,9,.,.,-13,.,
COc1ccc(NC(=O)C/C(C)=N/NC(=O)C2CCCCC2)c([N+](=O)[O-])c1,4,-38,.,.,0,.,
COc1ccccc1Nc1nc(-c2c(C)nc3ncccn23)cs1,10,-20,4,55*,-15,3,BaF3 parental 2=33*;JAK2V617F conf=59*
Cc1ccccc1COC(=O)c1cc([N+](=O)[O-])ccc1N1CCOCC1,0,-1,.,.,10,.,
N#C/C(=C\c1ccc(O)c(O)c1)C(=O)NCCCc1ccccc1,9,11,4,56*,10,-3,BaF3 parental 2=-2;JAK2V617F conf=87*
c1ccc(Sc2cccc3ccccc23)c(CNC2=NCCN2)c1,9,-12,10,34*,?,-12,BaF3 parental 2=39*;JAK2V617F conf=48*
COCCNC(=O)c1c[nH]c2ccc(S(=O)(=O)N3CCc4ccccc43)cc2c1=O,6,-1,13,67*,?,3,BaF3 parental 2=83*;JAK2V617F conf=86*
CCOC(=O)c1ccc2c(c1)[n+](CC)c(C)n2-c1ccccc1,-6,-17,76*,38*,-4,17,
O=C(NC1(C(F)(F)F)Oc2ccccc2O1)N1CCCC1,7,2,23,40*,-44,15,BaF3 parental 2=10;JAK2V617F conf=36*
CCCc1cc(=O)[nH]c(SCCc2ccccc2)n1,-4,-25,.,.,-10,.,
O=C1NC(=O)/C(=C/c2cccc([N+](=O)[O-])c2)N1,-6,-16,0,-2,11,.,
CC(=O)Oc1ccc(OC(C)=O)c(SCCCCCCl)c1,1,-28,4,85*,-60,83*,BaF3 parental 2=102*;JAK2V617F conf=97*
COc1cc(/C=C2\SC(=S)N(CC(=O)NC(C)(C)C)C2=O)cc(OC)c1OC,5,-12,5,102*,-17,4,BaF3 parental 2=-7;JAK2V617F conf=9
O=C1CCc2cc(S(=O)(=O)NCc3ccc(F)cc3)cc3c2N1CC3,.,.,.,.,18,.,
CCOC(=O)C1CCCN(C(=O)Cn2nc(C)n3nc(-c4ccccc4)cc3c2=O)C1 (configuration not stated),6,8,.,.,19,.,
CCC(C)n1ncn(-c2ccc(N3CCN(c4ccc(O)cc4)CC3)cc2)c1=O (configuration not stated),4,57,8,33*,73*,0,BaF3 parental 2=59*;JAK2V617F conf=48*
